Only some compounds are listed: those with a hit (about 1.8% of all), similar ones and a draw of the others.
AI-2 QS modul – modulators of Vibrio harveyi AI-2 quorum sensing system; Vibrio harveyi JMH597 AI-2 luminescence/OD600 ratio, 9 h; active compounds read low; strain lacks LuxN and CqsS sensors; 0 = neutral-control median; activity change, % at 7.5 µM; 300,000 tested, 0.4% active; AID 2094; in the data active means activity change below about -75%, passing the limit was not always enough;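 further: luminescence divided by OD600 gain over 9 h not by final OD600 alone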
Mot1-301 SUMO – blocks SUMOylation pathway, rescuing yeast Mot1-301 growth. 320,000 tested, 1% active. AID 2716. growth rescue, % at 18.8 µM. S. cerevisiae Mot1-301 growth rescue, ATP luminescence, 38.5C; percent above DMSO median, 100 means doubled;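 active means every valid replicate shows activation above 250% relative to neutral control wells; inactive means the rest, any valid replicate at or below 250%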
ARNT-TACC3 inh – ARNT/TACC3 interaction disruption; Q9Y6A5; AlphaScreen His-ARNT PAS-B/GST-TACC3 binding, luminescence; TACC3 fragment carries E629A point mutation; inhibition, % at 9.99 µM; 390,000 tested, 0.66% active;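 active means mean inhibition of replicates at least 50% and at least half of replicates each reaching 50%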
Bfl-1 A1 inh – inhibitors of the anti-apoptotic protein A1, read as caspase activation. MEF A1-2A-BIM cells, Caspase-Glo 3/7 luminescence, 3 h; percent of clofoctol response, vehicle zero. caspase activation, % (no concentration beside the values). 330,000 tested, 0.066% active;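 active means over half of replicate activation scores above 10%, or exactly half above 10 with the replicate mean above 10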
aDG glyco up – increases alpha dystroglycan glycosylation | AID 624168 | Pro5-aDG cells, alpha-DG glycosylation AlphaScreen (IIH6); 0% Pro5, 100% B10-LARGE cell signal | activation, % at 10 µM | 360,000 tested, 0.22% active;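 active means activation of at least 8% versus controls, or a plate z-score of at least 8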;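 further: Pro5 are CHO cells carrying HIG-tagged alpha-DG that lacks glycosylation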
Of the large screens only hits and unclear results are named; the others gave an inactive call.

COc1cccc(N2CCN(C(=S)Nc3ccc(C)cc3C)CC2)c1	none
COc1ccc(-c2cn(CCC(=O)NCc3ccc(C)cc3)c(-c3ccncc3)n2)cc1	none
O=C(COc1ccccc1)Nc1nnc(-c2ccc(Cl)cc2)o1	AI-2 QS modul -90
CC(C)CNC(=O)C(=O)NCc1ccccn1	Mot1-301 SUMO 315
CSc1nc(N(C)NC(=O)c2ccc(Cl)cc2)c2ccccc2n1	Mot1-301 SUMO 334
CCOC(=O)N/N=C/c1ccc(N(CC)CC)cc1O	none
CCOC(=O)/C=C/C(=O)Nc1nccs1	AI-2 QS modul -91 (no result: ARNT-TACC3 inh)
O=C(Nc1ccc(F)cc1)c1ccc(=O)[nH]n1	none
CCOc1ccc(NC2=CC(=O)C(=O)c3ccccc32)cc1	none (no result: AI-2 QS modul, Mot1-301 SUMO, Bfl-1 A1 inh)
O=c1cc[nH]c2c1ccc1c(=O)cc[nH]c12	ARNT-TACC3 inh 74
Cc1ccc(-n2nnnc2CNC(=O)c2ccc3c(c2)OCO3)cc1C	Mot1-301 SUMO 330
COc1ccccc1NC(=O)CSC1CC(=O)N(c2ccc3c(c2)OCO3)C1=O (stereo unspecified)	none
Cc1ccccc1CNS(=O)(=O)c1ccccc1[N+](=O)[O-]	none
O=C(c1cc(COc2c(F)cccc2F)on1)N1CCC(c2ccccc2F)C1 (stereo unspecified)	none
COc1ccc(C(=O)N/N=C/c2sc3ccccc3c2O)cc1	AI-2 QS modul -92, ARNT-TACC3 inh 78
O=C(CSC1=NCCS1)Nc1nc2ccccc2s1	none
CCOc1cccc2sc(N(CCN(CC)CC)C(=O)c3cccc(N4C(=O)CCC4=O)c3)nc12	Mot1-301 SUMO 289.8
CCOC(=O)c1c(NC(=O)C2C3C=CC(CC3)C2C(=O)O)sc(C)c1C (stereo unspecified)	Mot1-301 SUMO 298
O=C(Nc1ccc(F)cc1)c1ccc(CSc2ccc(Cl)cc2)o1	none
CC(C)C(=O)Nc1ccc(N2CCCC2)c(Cl)c1	Mot1-301 SUMO 496.9
Cc1cc(N/N=C/c2ccc([N+](=O)[O-])o2)nc2ccccc12	aDG glyco up 8.2
CN(C1=C(N2CCCCC2)C(=O)c2ccccc2C1=O)c1ccccc1	ARNT-TACC3 inh 47.4
CC(C)NC(=O)C1CCCN(S(=O)(=O)c2cccs2)C1 (stereo unspecified)	none
O=C(COC(=O)c1ccc2ncsc2c1)Nc1cc(Cl)ccc1F	none (no result: AI-2 QS modul, Mot1-301 SUMO, Bfl-1 A1 inh)
COc1ccc(C)cc1NC(=O)Cn1cnnn1	none
Cc1c(C)c2c(OCC(=O)N3CCC(C(=O)O)CC3)cc3c(c2oc1=O)CCC(C)(C)O3	ARNT-TACC3 inh 45
COc1ccc(CC(=O)NNC(=O)c2ccccn2)cc1	ARNT-TACC3 inh 48.1
O=C1C=CC(=O)c2c(O)c(N3CCN(CCO)CC3)c(Cl)c(O)c21	ARNT-TACC3 inh 31 (no result: AI-2 QS modul, Mot1-301 SUMO, Bfl-1 A1 inh)
O=C(O)c1cccc(S(=O)(=O)NCC2COc3ccccc3O2)c1 (stereo unspecified)	none (no result: AI-2 QS modul, Mot1-301 SUMO, Bfl-1 A1 inh)
Clc1nc(-c2ccccn2)nc2scc(-c3ccccc3)c12	ARNT-TACC3 inh 60
COc1cc(N2C(=O)C=CC2=O)c(OC)cc1Cl	AI-2 QS modul -92
C[C@@H]1CN([C@H](C)CO)C(=O)c2cc(NC(=O)Cc3ccccc3)ccc2O[C@@H]1CN(C)C(=O)Nc1ccc(C(F)(F)F)cc1	none (no result: AI-2 QS modul, Mot1-301 SUMO, Bfl-1 A1 inh, aDG glyco up)
CC(C)CCn1c(O)c(N=NC(=O)c2ccco2)c2ccccc21	Mot1-301 SUMO 553
COc1cc(/C=C(/C#N)C(=O)Nc2ccccc2)ccc1OCc1ccc(C(=O)O)cc1	none
O=S(=O)(Nc1cccc2ncccc12)c1cccs1	ARNT-TACC3 inh 58
O=C(NCc1ccc2c(c1)OCO2)c1cccc(C(=O)NCc2ccc3c(c2)OCO3)c1	AI-2 QS modul -85
O=C1C=C(Nc2cccnc2)c2ccccc2C1=O	ARNT-TACC3 inh 35 (no result: AI-2 QS modul, Mot1-301 SUMO, Bfl-1 A1 inh)
C/C=C/c1ccc2c(c1)O[C@H](CN(C)C(=O)NCCC)[C@H](C)CN([C@H](C)CO)S2(=O)=O	none (no result: AI-2 QS modul, Mot1-301 SUMO, Bfl-1 A1 inh, aDG glyco up)
C/C=C/c1ccc([C@@H]2[C@@H](CO)N(Cc3ccccn3)[C@H]2CNC(C)=O)cc1	none (no result: AI-2 QS modul, Mot1-301 SUMO, Bfl-1 A1 inh, aDG glyco up)
COC/C=C/C1=CC2=CC(=O)C(C)(OC(=O)c3cnc4ccccc4n3)C(=O)C2=CN1CCCOC(C)C (stereo unspecified)	ARNT-TACC3 inh 10.8
CC(=O)c1cccc(NC(=O)COc2ccccc2C(=O)c2cc(C#N)c(=O)n(C3CCCCC3)c2)c1	none
CCCNC(=O)Nc1ccc2c(c1)OC[C@@H](C)N(Cc1ccc(-c3ccccn3)cc1)C[C@H](C)[C@H](OC)CN(C)C2=O	none (no result: AI-2 QS modul, Mot1-301 SUMO, Bfl-1 A1 inh, aDG glyco up)
CCN1C(=O)CSC1=Nc1ccc(Cl)c(Cl)c1	ARNT-TACC3 inh active
S=C(Nc1ccc2nccnc2c1)N1CCOCC1	ARNT-TACC3 inh 46
O=C(CCN1CCN(c2ccccc2)CC1)Nc1ccc(Cl)cc1	none (no result: Mot1-301 SUMO)
CCOC(=O)c1c(NC(=O)C2C3C=CC(C3)C2C(=O)O)sc2c1CCC(CC)C2 (stereo unspecified)	none
O=C(C[C@@H]1C=C[C@H](NC(=O)Cc2ccccn2)[C@@H](CO)O1)NCCc1ccncc1	ARNT-TACC3 inh 47 (no result: AI-2 QS modul, Mot1-301 SUMO, Bfl-1 A1 inh, aDG glyco up)
CCC(=O)N1CCC2(CC1)Oc1ccc(Cl)cc1C(=O)C21CC(c2ccccc2)=NO1 (stereo unspecified)	none
Cc1ccc(C)c(N2CCN(C(=S)NC3CCCCC3)CC2)c1	none
CCOC(=O)c1ccccc1NC(=O)CSc1nnc(C(C)C)n1CC	none
O=C1NCC2=C1C(c1ccc(Br)cc1)Nc1ccccc1N2 (stereo unspecified)	ARNT-TACC3 inh active
COc1ccc(NC(=O)c2sccc2SCc2cccc(C(F)(F)F)c2)cc1	none
NC1=C(Br)C(=O)c2ccccc2C1=O	AI-2 QS modul -90, aDG glyco up 3.9
CCOC(=O)c1ccc(S(=O)(=O)N2CCC(N3CCCCC3)CC2)cc1	none (no result: ARNT-TACC3 inh)
C[C@H](CO)N1C[C@H](C)[C@H](CN(C)C(=O)Nc2ccc(C(F)(F)F)cc2)OCCCC[C@H](C)Oc2ccc(NS(=O)(=O)c3cccs3)cc2C1=O	none (no result: AI-2 QS modul, Mot1-301 SUMO, Bfl-1 A1 inh, aDG glyco up)
COc1ccnc(CSC(N)=Nc2ccc(F)cc2)c1	ARNT-TACC3 inh 82
COc1ccc(-n2nc(C(=O)NCC(=O)Nc3cc(C)ccc3OC)c3ccccc3c2=O)c(OC)c1	none
Cc1ccccc1CS(=O)(=O)c1ncc(Cl)c(C(=O)Nc2ccc(F)cc2)n1	Mot1-301 SUMO 316
CCCOc1ccc(NC(=O)CC2Nc3ccccc3NC2=O)cc1 (stereo unspecified)	Mot1-301 SUMO 571
COc1ccc(CCN(Cc2ccccn2)C(=S)Nc2cccc(SC)c2)cc1OC	none
Cc1ccc2nc(Cl)c(CNCc3ccccc3)cc2c1	AI-2 QS modul -81.9
NC1=NC(=O)NC1(c1ccccc1)c1ccccc1	none (no result: AI-2 QS modul, Mot1-301 SUMO, Bfl-1 A1 inh)
O=[N+]([O-])c1ccc(/C=N/Nc2ccnc3cc(Cl)ccc23)o1	AI-2 QS modul -185.0 (no result: ARNT-TACC3 inh)
Nc1cc(=O)[nH]c(SCC(=O)NNC(=O)Cc2ccccc2)n1	Mot1-301 SUMO 333
